# Only some compounds are listed: those with a hit (about 1.3% of all), similar ones and a draw of the others.
# Glioma ERSR ind – inducers of ER stress response in human glioma cells; U87-MG GRP78 promoter luciferase reporter, 16 h; Potency, µM, for the others: at the highest dose activation, actives largely listed as activators; 0.02% of 420,000 active; also: potency is read from the fitted curve at half-maximal effect; series mostly up to about 76 µM; % of control where 0% means no effect; nearly all actives have a fitted effect of over 35% in size
#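 Stably transfected U87-MG glioma cells carrying a GRP78-based luciferase sensor; 16 h compound incubation. Luminescence end-point read 10 min after Bright-Glo addition at room temperature.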
# FEN1 inh – inhibitors of human flap endonuclease 1; P39748; Recombinant FEN1 flap cleavage, fluorescence, 15 min; Potency, µM (doses to about 114 µM), for the others: at the top dose activity change, negative = inhibition, actives largely listed as inhibitors; 0.35% of 390,000 active; AID 588795; also: potency is read from the fitted curve at half-maximal effect; % is scaled to controls: 0 for no effect and ±100 for the full control effect; nearly all actives have a fitted effect of over 65% in size
#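 Concentration–response screening of FEN1 (10 nM): 15 min compound preincubation at room temperature, reaction started with 50 nM substrate and read at 0 and 15 min. Corrected, normalized data were fitted by a four-parameter Hill equation.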
# Tb PGK inh – T. brucei PGK inhibition; 0.043% of 380,000 active; P07378; Potency, µM (highest dose often 57.5 µM), inactives show top-dose activity change, negative = inhibition, most hits filed as inhibitors; PGK/GAPDH coupled, Kinase-Glo luminescence, 60 min; also: potency is read from the fitted curve at half-maximal effect; % is scaled to controls: 0 for no effect and ±100 for the full control effect; nearly all actives have a fitted effect of over 60% in size
#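 Luminescent ATP detection (Kinase-Glo Plus) follows a 60-minute room-temperature incubation, with wells lacking PGK as controls. Buffer: 100 mM TEA (pH 7.6), 5 mM MgCl2, 0.01% Tween-20. Coupling enzyme GAPDH (100 nM final) supplies unstable 1,3-BPG in-well.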
# Pin1 inhibitor – human Pin1 inhibition | Q13526 | Potency, µM (top dose mostly 115 µM), inactives show at the top dose activity, negative = inhibition, usual class: inhibitors | AID 504891 | Pin1 FP peptide displacement, HiFluor488, 10 min | 0.009% of 390,000 active; active = well fitted inhibition curve with a large enough effect in the polarisation, with a control signal flat, not every such curve was filed as active; inconclusive = small, poorly fitted or top-dose-only effect, or effect the other way, or a change in a side signal; inactive = no such curve, though single readings can be large or run the other way; the % refers to the polarisation; also: potency is read from the fitted curve at half-maximal effect; % is scaled to controls: 0 for no effect and ±100 for the full control effect
# WRN helicase inh – blocks human WRN helicase; WRN helicase unwinding, fluorescent forked duplex, kinetic; Q14191; 0.46% of 360,000 active; Potency, µM (series often up to 114 µM), for inactives: top-dose activity change, negative = inhibition, hits mostly inhibitors; AID 651768; also: potency is read from the fitted curve at half-maximal effect; % is scaled to controls: 0 for no effect and ±100 for the full control effect; nearly all actives have a fitted effect of over 55% in size
#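 WRN at 20 nM final was preincubated with compound for 15 min at room temperature; reaction started with 100 nM forked duplex oligonucleotide carrying fluorophore and quencher plus 2 mM ATP (final). Unwinding followed kinetically by red fluorescence (ex 525/em 598 nm).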
# PI5P4K alpha inh – blocks human PI5P4K alpha kinase activity | P48426 | PI5P4Kalpha enzyme, ADP-Glo luminescence, 60 min; active compounds read low | max response, % | 1.2% of 330,000 active; active = max response of -50% or lower; inconclusive = between -30% and -50%; inactive = -30% or higher; also: value at the top dose of about 77 µM; % is scaled to controls: 0 for no effect and ±100 for the full control effect
#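 Controls without substrate or without enzyme flank wells where PI5P4Kalpha converts substrate using 5 microM ATP (final). Incubation lasts 60 minutes at room temperature; ADP formed is read by ADP-Glo luminescence.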
# The depositor's hits bear a star; i = inactive; u = inconclusive; x = no result shown; ! = repeats disagree; [ ] = another dose, or the depositor's remark. Unless noted, calls follow the shape of the dose curve; as a rule, active = well fitted curve in the direction sought with a large enough effect; inconclusive = small, poorly fitted or top-dose-only effect, or another doubt; inactive = no such curve, though single readings can be large; an effect the other way counts as inactive or inconclusive.
SMILES,Glioma ERSR ind,FEN1 inh,Tb PGK inh,Pin1 inhibitor,WRN helicase inh,PI5P4K alpha inh
COc1cc(/C=C2/C(=N)N3C(=NC2=O)SN=C3S(=O)(=O)C(C)C)ccc1OC(=O)c1ccco1,-3.5%,-1.1%,i,35.1%,-20.5%,-75.2*
Cc1nc2sccn2c1CN1Cc2ccccc2OC(c2ccccc2F)C1 (stereo not given),-0.5%,x,x,x,x,x
O=C(Nc1ccc2[nH]c(=S)sc2c1)c1ccccc1,1.6%,-5.2%,-2.8%,-1.7%,u,-68.2*
CN(C)/C=C/c1[nH]c(=O)[nH]c(=O)c1[N+](=O)[O-],-1.7%,-18.7%,-9.6%,1.3%,-5.5%,-79.5*
Oc1[nH]c(=S)sc1/C=C1\C(c2ccccc2)=Nc2ccccc21,1.9%,-3.1%,-1.0%,58.6%,-30.3%,-73.7*
COCCNC(=O)/C(C#N)=C/c1cc(Br)c(O)c(OC)c1,1.4%,-4.9%,-7.0%,24.9%,-16.7%,u
O=C(Nc1ccc2[nH]c(=S)sc2c1)Nc1ccccc1F,1.0%,-18.9%,x,3.8%,-4.2%,-72.2*
Oc1ccc(CNCc2ccccc2F)c2cccnc12,x,x,x,6.5%,x,x
COc1cc(Cl)c(C)cc1N1C(=O)[C@@H]2C[C@H]1CN2Cc1ccccn1,-4.2%,x,x,x,x,x
O=C(Cc1ccc2c(c1)OCCO2)c1c(O)cc(O)cc1O,5.1%,2.9%,i,-13.0%,-14.7%,x
O=c1c2ccccc2sn1-c1ccc(Cl)cc1Cl,-2.9%,x,i,x,-3.3%,-105.4*
N#Cc1c(N2CCCCC2)nc(N)c2c(N)nc3c(c12)CC(c1ccccc1)O3 (stereo not given),-2.4%,u,-7.2%,1.1%,-4.1%,-64.0*
Nc1ccc2c(c1)C/C(=C/c1ccco1)C2=O,-4.7%,-23.8%,-10.1%,u,-34.4%,-74.1*
CNc1nc(N/N=C/c2cc3c(cc2[N+](=O)[O-])OCO3)nc(Nc2ccccc2)n1,-13.2%,-10.1%,-12.2%,42.6%,-23.6%,-68.4*
S=c1[nH]nc(-c2cc(-c3ccccc3)n[nH]2)n1/N=C/c1cccc(Cl)c1,-1.3%,u,-17.9%,u,50.1µM*,-15.3
COc1ccc(C2Nc3ccccc3C(=O)N2Cc2ccco2)cc1COc1ccccc1 (stereo not given),x,x,x,20.9%,x,x
O=C(c1cccc(-n2cccc2)c1)N1CCN(S(=O)(=O)c2c(F)cccc2F)CC1,-3.2%,-12.6%,-8.4%,11.8%,u,-28.0
COc1ccc(C2Nc3ccccc3C(=O)N2Cc2ccc(-c3ccccc3)cc2)cc1COc1ccc(NC(C)=O)cc1 (stereo not given),x,x,x,-11.4%,x,x
CCC[C@@H](CN1CCC[C@H]1CN1C(N)=NC[C@@H]1Cc1ccccc1)N1C[C@@H]([C@H](C)CC)N(CCCC2CCCC2)C1=N,-4.5%,-22.0%,6.3%,4.2%,-21.7%,-86.7*
Cc1nnc(SCc2nc3sc(C(=O)O)c(C)c3c(=O)[nH]2)s1,-3.6%,u,-6.7%,8.4%,-22.6%,-61.7*
C#CCOCCOCCOCCNc1nc(N2CCN(C(=O)CCCCCCCCCCNC(=O)[C@H](CCCCN)n3cc(C[C@@H](C)CC)nn3)CC2)nc(N2CCN(C(=O)CCCCCCCCCCNC(=O)[C@@H]([C@H](C)O)n3cc(C)nn3)CC2)n1,-11.9%,31.6µM*,7.3%,70.3%,50.1µM*,u
Cc1cc(C(=O)NCc2nnc3n2CCN(Cc2ccc(F)cc2F)CC3)c(C)o1,-3.9%,x,x,x,x,x
COC(=O)c1ccc(Cn2ncc3c4sc(C)cc4n(C)c3c2=O)cc1,x,x,x,0.0%,x,x
COCC(=O)Nc1cc(C(=O)N2CCc3ccccc3C2)c2c(c1)nc(-c1ccncc1)n2C,-3.9%,x,x,x,x,x
O=C1SC(SCc2ccccc2)=N/C1=C\c1ccco1,3.1%,u,-9.5%,x,50.1µM*,x
SMILES,Glioma ERSR ind,FEN1 inh,Tb PGK inh,Pin1 inhibitor,WRN helicase inh,PI5P4K alpha inh
O=C1c2ccccc2C(=O)N1c1cc(=O)c2ccccc2[nH]1,x,x,x,-4.5%,x,x
CC(C)C(NS(C)(=O)=O)c1nnc2n1CCN(Cc1ccc(Cl)cc1)CC2 (stereo not given),-3.7%,x,x,x,x,x
O=C(CCc1ccc(S(=O)(=O)N2CCOCC2)cc1)N/N=C/c1ccc(O)c(O)c1O,-10.0%,u,-1.0%,u,79.4µM*,u
Cn1cc(C(c2ccccc2OCC(=O)O)c2cn(C)c3ccccc23)c2ccccc21,-4.7%,-11.2%,-1.1%,4.6%,79.4µM*,-53.1*
CCOC(=O)C1=C(C)N(CCCC(=O)O)C(=O)NC1c1ccccc1OS(=O)(=O)c1ccc(C)cc1 (stereo not given),-3.7%,-4.2%,i,-10.7%,1.5%,-85.2*
COc1ccc(OC)c(C2CC(=O)N3CN(c4ccc(C)c(Cl)c4)CSC3=C2C#N)c1 (stereo not given),-1.3%,u,i,15.8%,-5.2%,-101.7*
COc1ccccc1CNC(=O)c1cnn(-c2nccc(-c3cccs3)n2)c1C,-2.4%,x,x,x,x,x

# Assay outcomes deposited in PubChem BioAssay by National Center for Advancing Translational Sciences (NCATS).
